Out of some 310,000 compounds screened, about 3,900 (1.3%) were called active.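 Rule for the calls: active = compounds whose thallium flux B-score, printed positive for inhibition, exceeds three library SD while starting fluorescence stays within three; inactive = the rest.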 The full list was thinned out, with actives kept by preference.
Molecular target: Potassium voltage-gated channel subfamily KQT member 1 (Homo sapiens) (UniProt P51787)
Experiment: inhibitors of human KCNQ1 channel, primary screen, cell-based, thallium flux, high-throughput (AID 2642);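 note: channel opened by potassium depolarization with thallium stimulus after 20 min compound exposure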
Settings: CHO-K1 KCNQ1, FluxOR thallium flux fluorescence, at 10 µM; hits give high values

Potassium voltage-gated channel subfamily KQT member 1 (Homo sapiens), sequence (P51787 whole entry, looked up): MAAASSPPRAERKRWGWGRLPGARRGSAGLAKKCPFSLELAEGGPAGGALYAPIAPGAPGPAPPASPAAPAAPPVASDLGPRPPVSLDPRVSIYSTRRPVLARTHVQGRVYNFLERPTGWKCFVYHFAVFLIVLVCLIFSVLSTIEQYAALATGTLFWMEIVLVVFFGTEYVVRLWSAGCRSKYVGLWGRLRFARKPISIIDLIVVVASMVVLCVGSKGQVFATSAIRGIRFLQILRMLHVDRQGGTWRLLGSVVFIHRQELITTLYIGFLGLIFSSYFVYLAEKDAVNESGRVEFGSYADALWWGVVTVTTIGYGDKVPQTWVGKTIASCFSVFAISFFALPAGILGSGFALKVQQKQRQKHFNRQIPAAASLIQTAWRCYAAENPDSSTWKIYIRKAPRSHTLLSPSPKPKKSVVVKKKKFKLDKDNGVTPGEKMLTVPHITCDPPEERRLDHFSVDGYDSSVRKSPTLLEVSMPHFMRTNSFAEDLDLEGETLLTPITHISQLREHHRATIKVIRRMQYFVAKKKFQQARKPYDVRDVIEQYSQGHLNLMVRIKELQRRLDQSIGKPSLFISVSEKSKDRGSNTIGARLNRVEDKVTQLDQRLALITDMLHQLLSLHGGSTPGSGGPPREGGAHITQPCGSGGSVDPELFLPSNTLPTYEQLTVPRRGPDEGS

Row | Structure (SMILES) | B-score
1 | CN(C)S(=O)(=O)c1cc(C(=O)N2CCC(C(=O)O)(c3ccccc3)CC2)ccc1Cl | inactive
2 | Clc1ccc2nc3c(c(-c4ccccc4)c2c1)CNCC3 | inactive
3 | CN(C)c1nc(N(C)C)nc(N(C#N)CCCl)n1 | inactive
4 | CC1=CC(=Cc2sc3ccccc3[n+]2C)C=C(C)O1 | inactive
5 | C/C(=N/O)c1ccc2ccc3ccccc3c2c1 | inactive
6 | CCN1C(=O)C(=Cc2c(C)n(CC(=O)NCC3CCCO3)c3ccccc23)C(=O)N(CC)C1=S (stereo not given) | inactive
7 | C/C=C/CC1(CC)C(=O)NC(=S)NC1=O | inactive
8 | CCOc1ccc(-c2cc(C)[n+](CCN(CC)CC)c(-c3ccc(OCC)cc3)c2)cc1 | 7 (active)
9 | O=C1CC(=O)N(Cc2ccccc2)C(=O)N1CCCCCCN1C(=O)CC(=O)N(Cc2ccccc2)C1=O | inactive
10 | Cc1ccc(-c2nc3ccccc3c(=O)n2-c2ccc(Br)cn2)cc1 | inactive
11 | COC(=O)C1=C(c2ccccc2)C[C@@H]2CC[C@H]1N2C(=O)N1CCCCC1 | inactive
12 | O=C(N/N=C/c1c(O)n(C2CC2)c(=S)[nH]c1=O)c1ccccc1Cl | inactive
13 | CSC1=NP(=S)(SC)N(C)c2nc3n(c21)CCC3 (stereo not given) | inactive
14 | C=Cn1ccnc1P(=S)(c1cc(N(CC)CC)ns1)c1nccn1C=C | inactive
15 | O=c1[nH]c(=O)n(-c2ccc(F)cc2)c(O)c1C=NCCN1CCCCC1 | inactive
16 | COc1ccccc1N1CCN(C(CNC(=O)Oc2ccccc2)c2cccnc2)CC1 (stereo not given) | inactive
17 | CCCCCCCCCCCCn1ccc(=N)cc1 | 13 (active)
18 | CCOc1cccc(=NC2CCCCC2)c2c(C)[nH]c(C)c12 | 7 (active)
19 | CC(C)(C)c1ccc(CN2C(=O)CN=C(c3ccccc3)c3ccccc32)cc1 | 6 (active)
20 | O=C(Nc1cccc2ccccc12)N1CCC2(CC1)OCCO2 | inactive
